Data from PubChem BioAssay AID1671202 (University of Kansas High Throughput Screening Laboratory, 2021).
Values joined by “and” are separate entries in the source; they are usually repeats but may differ in a detail not shown here. Equal entries are not always repeated. The campaign covered roughly 190,000 compounds. About 6,900 (3.6%) were called active. Cut-off read from the data, not from the text of the source: active = inhibition above about 50%; inactive = the rest. The sample as a whole holds a higher share of actives than the screen did. The source holds several records for some structures; these can differ, active in one and inactive in another.

Each compound was assayed against Huntingtin (Homo sapiens) (UniProt P42858) (assay: mutant huntingtin-calmodulin interaction inhibitors – biochemical, AlphaScreen, primary screen (AID 1671202;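 note: 0% = both proteins with DMSO and 100% = one protein alone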)). Settings: AlphaScreen His-mHTT/GST-CaM binding, luminescence; at 15 µM, stronger effect = higher value.
Huntingtin (Homo sapiens), sequence (P42858 whole entry, looked up, stated change not applied): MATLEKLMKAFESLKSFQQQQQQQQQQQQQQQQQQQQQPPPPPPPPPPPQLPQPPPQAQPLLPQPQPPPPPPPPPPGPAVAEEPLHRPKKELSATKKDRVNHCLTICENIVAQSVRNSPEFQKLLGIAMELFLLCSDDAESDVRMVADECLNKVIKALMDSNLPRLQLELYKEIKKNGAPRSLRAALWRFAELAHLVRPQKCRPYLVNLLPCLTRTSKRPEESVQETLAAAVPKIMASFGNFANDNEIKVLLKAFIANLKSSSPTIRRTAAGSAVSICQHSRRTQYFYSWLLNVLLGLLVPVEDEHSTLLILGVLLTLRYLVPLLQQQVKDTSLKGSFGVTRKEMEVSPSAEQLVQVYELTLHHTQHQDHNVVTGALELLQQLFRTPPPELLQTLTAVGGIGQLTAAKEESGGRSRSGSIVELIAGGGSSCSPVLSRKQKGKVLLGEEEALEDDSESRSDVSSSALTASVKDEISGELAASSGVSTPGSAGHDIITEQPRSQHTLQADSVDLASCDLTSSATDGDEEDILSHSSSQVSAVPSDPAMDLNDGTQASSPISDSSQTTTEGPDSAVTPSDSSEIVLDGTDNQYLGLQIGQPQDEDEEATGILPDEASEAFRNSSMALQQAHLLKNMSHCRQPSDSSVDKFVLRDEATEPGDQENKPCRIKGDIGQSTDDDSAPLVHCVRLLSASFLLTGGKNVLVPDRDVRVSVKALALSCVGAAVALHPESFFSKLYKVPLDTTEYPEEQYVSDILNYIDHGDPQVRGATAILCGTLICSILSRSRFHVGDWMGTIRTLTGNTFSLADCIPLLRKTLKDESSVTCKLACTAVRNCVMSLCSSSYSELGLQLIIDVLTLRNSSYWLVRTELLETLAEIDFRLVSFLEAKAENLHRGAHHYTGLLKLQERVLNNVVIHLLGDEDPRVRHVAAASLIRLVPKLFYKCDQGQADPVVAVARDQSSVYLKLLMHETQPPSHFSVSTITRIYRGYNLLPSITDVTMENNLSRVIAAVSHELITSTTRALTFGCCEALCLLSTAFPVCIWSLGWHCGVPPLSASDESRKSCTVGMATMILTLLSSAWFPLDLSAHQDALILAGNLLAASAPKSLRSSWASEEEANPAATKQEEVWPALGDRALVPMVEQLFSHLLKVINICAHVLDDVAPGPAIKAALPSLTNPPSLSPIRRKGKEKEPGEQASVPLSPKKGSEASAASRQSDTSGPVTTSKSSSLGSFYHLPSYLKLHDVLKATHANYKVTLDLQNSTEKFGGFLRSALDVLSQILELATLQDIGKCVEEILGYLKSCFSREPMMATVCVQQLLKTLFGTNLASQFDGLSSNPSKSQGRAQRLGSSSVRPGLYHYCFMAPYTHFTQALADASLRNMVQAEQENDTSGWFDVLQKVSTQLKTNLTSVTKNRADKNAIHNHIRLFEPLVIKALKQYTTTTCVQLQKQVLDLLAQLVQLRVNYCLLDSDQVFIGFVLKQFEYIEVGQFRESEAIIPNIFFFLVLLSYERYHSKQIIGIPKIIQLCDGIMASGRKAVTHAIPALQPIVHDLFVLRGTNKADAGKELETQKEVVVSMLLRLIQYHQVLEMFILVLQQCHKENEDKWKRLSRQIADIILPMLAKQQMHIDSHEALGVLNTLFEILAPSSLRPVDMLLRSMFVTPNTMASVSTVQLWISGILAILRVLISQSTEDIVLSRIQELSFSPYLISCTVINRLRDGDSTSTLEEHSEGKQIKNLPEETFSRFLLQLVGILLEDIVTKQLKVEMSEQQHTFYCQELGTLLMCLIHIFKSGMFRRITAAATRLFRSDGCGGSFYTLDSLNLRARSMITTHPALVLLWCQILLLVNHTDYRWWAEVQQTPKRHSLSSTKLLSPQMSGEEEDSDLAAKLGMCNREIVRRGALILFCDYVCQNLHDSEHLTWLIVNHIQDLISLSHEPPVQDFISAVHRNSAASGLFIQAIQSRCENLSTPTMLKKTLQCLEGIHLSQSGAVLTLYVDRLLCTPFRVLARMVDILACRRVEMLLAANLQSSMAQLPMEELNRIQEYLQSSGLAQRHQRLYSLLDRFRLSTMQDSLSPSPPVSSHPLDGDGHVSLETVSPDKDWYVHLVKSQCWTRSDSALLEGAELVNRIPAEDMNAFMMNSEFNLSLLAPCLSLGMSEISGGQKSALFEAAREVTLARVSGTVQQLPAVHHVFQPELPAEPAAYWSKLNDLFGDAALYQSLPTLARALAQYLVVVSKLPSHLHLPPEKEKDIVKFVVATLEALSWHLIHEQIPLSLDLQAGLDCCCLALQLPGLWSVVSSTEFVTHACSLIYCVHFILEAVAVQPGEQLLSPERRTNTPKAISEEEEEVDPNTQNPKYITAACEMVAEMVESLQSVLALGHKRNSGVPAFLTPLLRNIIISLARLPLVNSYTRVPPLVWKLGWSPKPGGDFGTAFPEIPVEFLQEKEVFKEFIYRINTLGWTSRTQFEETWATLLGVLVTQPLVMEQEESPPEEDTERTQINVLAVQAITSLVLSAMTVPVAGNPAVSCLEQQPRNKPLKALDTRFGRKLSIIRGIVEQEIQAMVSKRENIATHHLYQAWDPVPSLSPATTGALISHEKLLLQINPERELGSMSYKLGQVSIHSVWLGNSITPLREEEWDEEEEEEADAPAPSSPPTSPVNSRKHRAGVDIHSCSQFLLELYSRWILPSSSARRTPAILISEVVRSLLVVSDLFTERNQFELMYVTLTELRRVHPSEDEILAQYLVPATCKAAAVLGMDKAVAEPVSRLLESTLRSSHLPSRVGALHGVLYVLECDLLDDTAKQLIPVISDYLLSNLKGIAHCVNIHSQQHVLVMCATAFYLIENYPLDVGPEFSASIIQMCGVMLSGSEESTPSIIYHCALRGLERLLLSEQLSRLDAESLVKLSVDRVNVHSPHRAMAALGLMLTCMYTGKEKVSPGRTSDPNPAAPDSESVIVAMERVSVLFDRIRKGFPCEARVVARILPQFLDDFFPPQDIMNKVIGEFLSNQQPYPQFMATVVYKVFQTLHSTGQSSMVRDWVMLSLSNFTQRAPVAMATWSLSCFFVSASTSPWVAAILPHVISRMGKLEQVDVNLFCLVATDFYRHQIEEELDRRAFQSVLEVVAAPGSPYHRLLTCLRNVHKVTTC
For `O=C(c1c(F)cccc1F)N1CCN(S(=O)(=O)C2CC2)CC1`, the inhibition was -10.4% (inactive).
For `COc1cc(C=Nc2oc(C)c(C)c2C#N)ccc1O`, the inhibition was 6% (inactive).
In the case of `COc1ccc(C2=NC(c3ccncc3)=Nc3ccc(Br)cc3N2)cc1`, the inhibition is reported as 50.3% (active).
`COc1cc(/C=C2\SC(=N)N(c3ccccc3OC)C2=O)ccc1O` was tested, and the inhibition was 36% (inactive).
For `O=C(c1ccc(-c2ccsc2)nc1)N1CCCCCC1`, the inhibition was -6.2% (inactive).
In the case of `CCCCOc1ccc(NC(=O)N(Cc2ccccn2)Cc2ccco2)cc1`, the inhibition is reported as -0.5% (inactive).
`CCOCCCNC(=O)N1CCC2(CC1)Nc1cc(F)ccc1-n1cccc12` was tested, and the inhibition was 64.6% (active).
`O=c1[nH]c(CSCCO)nc2c1C1(CCCCC1)Cc1ccccc1-2` was tested, and the inhibition was 16.8% (inactive).
With `Cc1[nH]c2ccccc2c1C(NS(=O)(=O)c1ccccc1)C(Cl)(Cl)Cl` (stereo unspecified) the inhibition was 30% (inactive).
For `Oc1c(C(Nc2ccccn2)c2ccncc2)ccc2cccnc12` (stereo unspecified), the inhibition was 100% (active).
For `O=C(NCC1(c2ccccc2)CCOCC1)C(=O)Nc1cccnc1`, the inhibition was -3.4% (inactive).
`COc1ccc(C2=NN(C(=O)CCC(=O)O)C(c3ccc(F)cc3)C2)cc1OC` (stereo unspecified) was tested, and the inhibition was -2.9% (inactive).
In the case of `O=C(Nc1cccc(Cl)c1)C1CCN(c2nccn3nc(-c4ccccc4)cc23)CC1`, the inhibition is reported as 4.34% (inactive).
In the case of `COc1ccc(C2CC(c3cccs3)=NN2c2ccccc2)cc1` (stereo unspecified), the inhibition is reported as -183% (inactive).
In the case of `Cc1ccc(CNC(=O)c2ccnc(N3CCNC(c4ccccc4)C3)c2)cc1` (stereo unspecified), the inhibition is reported as 35.5% (inactive).
With `O=C(Nc1ccc(Cl)cc1)c1ccc(N2CC3CC(C2)c2cccc(=O)n2C3)c([N+](=O)[O-])c1` (stereo unspecified) the inhibition was 6% (inactive).
`COc1ccc(CN(CC(=O)NCCc2ccccc2)S(=O)(=O)c2cccnc2)cc1` was tested, and the inhibition was -5.6% (inactive).
With `CCNC(=O)C1Cc2ccc(OC)cc2N2CCN(c3ccccc3OC)CC12` (stereo unspecified) the inhibition was 47% (inactive).
`Cc1cc(Cl)ccc1NC(=O)C(C)N(c1ccccc1)S(C)(=O)=O` (stereo unspecified) was tested, and the inhibition was -1.9% (inactive).
In the case of `COc1cc(Nc2ncc3c(n2)CCN(Cc2cc(OC)ccc2OC)C3)cc(OC)c1`, the inhibition is reported as 76.3% (active).
`O=C1OC(c2ccc(Cl)cc2Cl)=N/C1=C\c1ccc(F)cc1` was tested, and the inhibition was 2% (inactive).
`Cc1ccsc1C1C(C#N)=C(N)N(c2ccc(Br)cc2)C2=C1C(=O)CCC2` (stereo unspecified) was tested, and the inhibition was 22% (inactive).
For `CC(=O)N1CCc2[nH]c3ccc(C(=O)NC4CCCCC4)cc3c2C1`, the inhibition was 9.6% (inactive).
With `O=C(CSc1nnc(-c2ccco2)c(-c2ccco2)n1)Nc1ccc(Br)cc1` the inhibition was 79% (active).
In the case of `COc1ccc(-c2coc3c4c(ccc3c2=O)OCN(CC(C)C)C4)cc1`, the inhibition is reported as -3.5% (inactive).
For `O=C(NCC1CCCO1)N1CCc2nc3cc(-c4ccccc4Cl)[nH]n3c(=O)c2C1` (stereo unspecified), the inhibition was 5.22% (inactive).
`COc1ccccc1C(=O)N1CCc2nc(-c3ccc(Cl)cc3)ncc2C1` was tested, and the inhibition was 9.54% (inactive).
For `COc1ccc(-c2csc(/C(C#N)=C/Nc3cccc([N+](=O)[O-])c3)n2)cc1`, the inhibition was -1% (inactive).
`O=C(Nc1ccccc1)Oc1cccc2cccnc12` was tested, and the inhibition was 93.6% (active).
For `O=C(O)C1C2CCC3C(CCC21)C3C(=O)O` (stereo unspecified), the inhibition was -1.3% (inactive).
`CCOc1ccc(NC(=O)C2CCC(N3C(=O)c4ccccc4C3=O)CC2)cc1` (stereo unspecified) was tested, and the inhibition was 2.4% (inactive).
For `CCCn1cnnc1C1CCCCN1C(=O)c1ccncc1` (stereo unspecified), the inhibition was -3.5% (inactive).
With `CCOC(=O)N1CCCN(C(=O)OCC)CC1` the inhibition was -5.6% (inactive).
In the case of `c1ccc(-n2ncc(-c3nn[nH]n3)n2)cc1`, the inhibition is reported as 59% (active) and -6.45% (inactive).
In the case of `N#CCn1cccc1-c1nc(-c2ccncc2)no1`, the inhibition is reported as 38.7% (inactive).
`CN(C)c1ccc(C(=O)NC2CCN(c3ccccc3)C2=O)cc1` (stereo unspecified) was tested, and the inhibition was -3.2% (inactive).
In the case of `O=C(N1CCOCC1)[n+]1ccc(/C=C/c2ccc(Cl)cc2)cc1`, the inhibition is reported as 8% (inactive).
With `Cc1ccc(NC(=O)O[C@H]2CCC23CCCCC3)cc1` the inhibition was -86.9% (inactive).
For `O=c1cc(-c2ccccc2)sc2ccc(Cl)cc12`, the inhibition was 7% (inactive).
With `COc1ccc(NC(=O)C2=C(C)Nc3ncnn3C2c2cc(OC)c(OC)cc2OC)cc1` (stereo unspecified) the inhibition was 0% (inactive).
For `CC(C)C[C@@H](COCc1ccc(Cl)cc1)N1CCN(C(=O)c2ccc(Cl)cc2Cl)CCC1=O`, the inhibition was 86% (active).
In the case of `Cc1ccc(C(=O)N2CCN(c3ccccc3)CC2)c(Cl)c1`, the inhibition is reported as 2.2% (inactive).
With `CC(C)(C)CC(=O)N1CCN(c2nc(CN3CCCCCC3)cs2)CC1` the inhibition was -9.3% (inactive).
`Cc1nn(-c2ccccc2)c(C)c1N1CCN(C(=O)c2cc(-c3ccccc3)n[nH]2)CC1` was tested, and the inhibition was 98.9% (active).
With `C#CCOc1ccc(/C=C2\NC(=O)N(CC(=O)Nc3cccc(C)c3)C2=O)cc1OC` the inhibition was 3% (inactive).
In the case of `CC(C)C(=O)N(C)CC(=O)N1N=C(c2ccccc2Cl)CC1c1ccc(F)cc1` (stereo unspecified), the inhibition is reported as 57% (active).
With `O=C(c1cccc2c1CCN2C(=O)C1CC1)N1CCOCC1` the inhibition was -4.9% (inactive).
`COc1cccc2cc(C(=O)NCCn3ccnc3C)oc12` was tested, and the inhibition was -8.3% (inactive).
With `O=C(c1ccsc1)N1CCCC2(C1)Nc1ccccc1NC2=NC1CCCC1` (stereo unspecified) the inhibition was 4.96% (inactive).
In the case of `COC(=O)Nc1nc(CC(=O)NCc2nc3ccccc3[nH]2)cs1`, the inhibition is reported as -0.6% (inactive).
For `CSC1=N/C(=C\c2ccc3c(c2)OCO3)C(=O)S1`, the inhibition was -2% (inactive).
In the case of `CNC(=O)N1CCc2nc3cc(-c4ccc(OC)cc4)[nH]n3c(=O)c2C1`, the inhibition is reported as 9.34% (inactive).
`Cc1cccc(CNC(=O)c2cc(C(C)C)n3nccc3n2)c1` was tested, and the inhibition was -134% (inactive).
With `Cc1ccc(C(=O)NCC2CCCN(S(=O)(=O)c3ccc(F)cc3F)C2)cc1` (stereo unspecified) the inhibition was -3.67% (inactive).
In the case of `COc1ccc(NC(=O)c2ccc(OC)c([N+](=O)[O-])c2)cc1Cl`, the inhibition is reported as -0.1% (inactive).
For `CC1=C(C(=O)Nc2ccc(C)cc2)C(c2cccc([N+](=O)[O-])c2)n2ncnc2N1` (stereo unspecified), the inhibition was 7% (inactive).
In the case of `O=C(Nc1ccc(Cl)cc1)c1cc(S(=O)(=O)NCc2ccccc2)ccc1Cl`, the inhibition is reported as 13% (inactive).
With `c1ccc(-c2n[nH]c(C3CCN(Cc4cccnc4)CC3)n2)cc1` the inhibition was 9.4% (inactive).
With `CC(=O)Nc1nonc1N1C(=N)S/C(=C\c2ccc(-c3cccc(F)c3)o2)C1=O` the inhibition was 57% (active).
`O=C1OC(c2cccc(F)c2)=N/C1=C\c1ccc(Br)cc1` was tested, and the inhibition was -1% (inactive).
`N=C1S/C(=C\c2ccc(-c3ccccc3[N+](=O)[O-])o2)C(=O)N1c1ccc2c(c1)OCO2` was tested, and the inhibition was 26% (inactive).
For `CC(=O)NC1CCN(c2ccccc2C(=O)N(C)C2CCCCC2)CC1`, the inhibition was 11.4% (inactive).
With `CCn1cc(-c2ccc(F)cc2)cc1C(=O)NC(C)c1cccnc1` (stereo unspecified) the inhibition was 50.5% (active).
`COc1ccc(-n2nc3c(c2NC(=O)c2ccccc2Cl)CSC3)cc1` was tested, and the inhibition was 22% (inactive).
In the case of `CCOc1cc(/C=C2\NC(=O)NC2=O)cc(Cl)c1OCc1ccc([N+](=O)[O-])cc1`, the inhibition is reported as 74% (active).
In the case of `CC(=O)c1cccc(N=Cc2cc([N+](=O)[O-])ccc2O)c1`, the inhibition is reported as 6% (inactive).
With `C[C@H]1[C@H](NC(=O)c2cccc(N(C)C)c2)CC[C@@]23CCCN2C(=O)CCC[C@@H]13` the inhibition was -15.6% (inactive).
In the case of `Cn1nc(COc2ccccc2)c2c1CCN(C(=O)c1ccoc1)C2`, the inhibition is reported as 3.9% (inactive).
For `O=C1CSC(c2ccc(F)cc2)N1c1ccc(Br)cc1` (stereo unspecified), the inhibition was -18% (inactive).
For `CN(C(=O)Cc1c[nH]c2ccccc12)C1(C(=O)NC2CCCCC2)CCCCC1`, the inhibition was 6% (inactive).
For `CC(C)(C)C(=O)NCCNc1ccc([N+](=O)[O-])cc1`, the inhibition was 2.2% (inactive).
For `O=C(c1ccc2nc3ccc(Cl)cc3c(=O)n2c1)N1CCN(c2cccc(Cl)c2)CC1`, the inhibition was 6% (inactive).
In the case of `Cc1ccc2[nH]cc(CCN3CC(C(=O)Nc4ccc(Br)cc4)CC3=O)c2c1` (stereo unspecified), the inhibition is reported as 53.5% (active).
`O=C(c1ccc(C(F)(F)F)cc1)N1CCN(c2nc(CN3CCCC3)cs2)CC1` was tested, and the inhibition was 1.28% (inactive).
For `COc1ccccc1OCC(=O)Nc1c2c(nn1-c1ccc(F)cc1)CS(=O)(=O)C2`, the inhibition was -5.8% (inactive).
With `CC(C)(C)c1ccc(C(=O)Nc2nc3ccc(S(C)(=O)=O)cc3s2)cc1` the inhibition was -2% (inactive).
For `CCCc1cc2c(=O)c(-c3ccc4c(c3)OCO4)c(CC)oc2cc1OC(=O)CC`, the inhibition was -12.9% (inactive).
With `O=[N+]([O-])c1ccc(C=Nc2ccc(N=Cc3ccc([N+](=O)[O-])cc3)cc2)cc1` the inhibition was 4% (inactive).
`C=CCNC(=O)C(=O)NCc1ccccn1` was tested, and the inhibition was -1.5% (inactive).
`CC1(C)Cc2ccccc2-c2nc(NCCO)n(Cc3ccccc3)c(=O)c21` was tested, and the inhibition was 15% (inactive).
`Cc1cc(Br)ccc1NC(=O)C(NS(=O)(=O)c1cccs1)C(C)C` (stereo unspecified) was tested, and the inhibition was -6% (inactive).
With `O=c1cc(-c2ccccc2F)oc2ccc(Cl)cc12` the inhibition was -8.7% (inactive).
For `CCC(C)NC(=O)c1cn(CC(C)C)c(=O)c2c1c1ccccc1n2C` (stereo unspecified), the inhibition was -2% (inactive).
For `CCCCN1C(=O)C(C)(C(=O)Nc2cccc(OC)c2)Oc2cccnc21` (stereo unspecified), the inhibition was 4.7% (inactive).
For `CC(C)c1ccc(OCC(=O)Nc2ccccc2[N+](=O)[O-])cc1`, the inhibition was 3.8% (inactive).
For `Cc1cc(C(=O)NCC(c2cn(C)c3ccccc23)N(C)C)no1` (stereo unspecified), the inhibition was 0.7% (inactive).
In the case of `CCOc1ccc(Br)c(/C=C2\C(=O)Nc3ccc(Br)cc32)c1`, the inhibition is reported as 31% (inactive).
In the case of `O=C(NCc1ccccc1F)c1cc2n(n1)CCCC2`, the inhibition is reported as -5.1% (inactive).
With `COc1ccc(/C=C2\C(=O)Nc3ccc(F)cc32)cc1OC` the inhibition was 40% (inactive).
For `N#CC1=C(N)Oc2c(sc3ccccc23)C1c1ccco1` (stereo unspecified), the inhibition was 53% (active).
With `Cc1ccc(C2NC(=O)c3c(sc4c3CCCC4)N2)c(O)c1` (stereo unspecified) the inhibition was 78% (active).
In the case of `O=C(NCc1ccco1)N1CCC2(CC1)Nc1ccccc1-n1cccc12`, the inhibition is reported as 67.5% (active).
With `c1ccc(CSc2nnc(-c3ccco3)c(-c3ccco3)n2)cc1` the inhibition was 85% (active).
In the case of `Cc1ccccc1-n1nc2c(c1NC(=O)/C=C/c1ccco1)CSC2`, the inhibition is reported as 98% (active).
In the case of `CCc1nn(-c2ccc(F)cc2)c(CC)c1C(=O)N1CCN(C)CC1`, the inhibition is reported as 9.8% (inactive).
In the case of `Cc1ccc(Nc2nc(-c3ccc(O)cc3O)cs2)nc1`, the inhibition is reported as 100% (active).
